In all, about 71,000 compounds went through this assay and about 1,300 (1.8%) were called active. Only a selection was taken, and actives are over-represented in it overall. Values without a mark were called inactive. The call rests on the fitted dose curve.
The compounds below were run against Beta-lactamase (Escherichia coli (strain K12)) (UniProt P00811) (assay: Promiscuous and Specific Inhibitors of AmpC Beta-Lactamase (assay without detergent)). Details: AmpC nitrocefin hydrolysis, absorbance 480 nm, no detergent; series mostly up to 28.7 µM; activity change, negative = inhibition: at the top concentration.
Protocol: NIH Molecular Libraries Screening Centers Network [MLSCN]
NIH Chemical Genomics Center [NCGC]
PI Name: Shoichet, Brian K.
This aggregation profiling approach exploits the sensitivity of aggregate formation to detergent. Inhibition of b-lactamase is measured in the presence and absence of 0.01% Triton X-100. See Pubchem assay "Promiscuous and Specific Inhibitors of AmpC Beta-Lactamase (assay with detergent)" for related screen. Compounds that inhibit only in the absence of detergent are considered likely promiscuous aggregators.
A screen of 1,030 compounds was performed in Brian Shoichet's lab in 96-well format. AmpC activity was measured by following the absorbance at 480 nm. Nitrocefin is a chromogenic substrate: while nitrocefin is yellow (lmax 390 nm), the product of its hydrolysis is red (lmax 486 nm, 17,000 M-1). AmpC beta lactamase was provided by Brian Shoichet and Brian Feng, UCSF.
NCGC Assay Protocol Summary:
20 mM phosphate buffer, pH 7.0
Triton X-100: No Detergent screen: 0.0001%, Detergent screen: 0.01%.
Buffer in columns 3 and 4 as negative control (no enzyme).
5.3 nM AmpC in columns 1, 2, 5-48. Titration of UCSF compound 9 control (from 10 mM, then 1:2) pin-transferred to column 2. Column 1 is neutral (100% activity).
Six uL of reagents were dispensed to 1536-well Greiner black clear bottom plates. Compounds and controls (23 nL) were transferred via Kalypsys PinTool. The plates were incubated for 15 min at room temperature, and then 2 uL of 800 uM solution of nitrocefin was added to start the reaction. The plates were immediately transferred to and read every 20 seconds for 4 min on ViewLux (Perkin-Elmer) High-throughput CCD imager using 480 nm absorbance protocol. During dispense, reagent bottles were kept submerged into 4 deg C water bath.
Keywords: NIH Roadmap, MLSCN, MLI, MLSMR, qHTS, NCGC, AmpC Beta-Lactamase, Aggregation.
Potency means the concentration at half of the fitted maximal effect.
Wherever activity change, negative = inhibition is given: % of control where 0% means no effect.

Beta-lactamase (Escherichia coli (strain K12)), sequence (P00811 whole entry, looked up): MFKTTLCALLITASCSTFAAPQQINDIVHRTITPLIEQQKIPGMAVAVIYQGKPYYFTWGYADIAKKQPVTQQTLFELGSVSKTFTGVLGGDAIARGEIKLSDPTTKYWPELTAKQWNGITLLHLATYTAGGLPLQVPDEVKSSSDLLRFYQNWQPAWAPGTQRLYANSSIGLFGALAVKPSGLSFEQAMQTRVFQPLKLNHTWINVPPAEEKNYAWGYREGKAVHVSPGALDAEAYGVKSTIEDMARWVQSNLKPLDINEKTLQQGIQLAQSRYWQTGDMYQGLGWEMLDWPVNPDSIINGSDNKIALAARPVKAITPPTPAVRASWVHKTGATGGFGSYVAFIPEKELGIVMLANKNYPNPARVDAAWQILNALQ

SMILES | activity change, negative = inhibition | Potency
COc1ccc2oc(C)c(NC(C)=O)c2c1 | -8.6% (inactive) | –
COCCNC(=O)CN1C(=O)CSc2ncccc21 | -21.6% (inactive) | –
Cc1cc2cc(CN(Cc3cccs3)Cc3nnnn3CC3CCCO3)c(=O)[nH]c2cc1C (stereo not given) | 117% (inactive) | –
O=c1cc(Cn2nnc(-c3ccc(Cl)cc3)n2)nc2sccn12 | 40% (inactive) | –
O=C(COC(=O)c1ccc(Oc2ccccc2)cc1)Nc1nnc(-c2ccccc2)o1 | – | 15.8 µM (active)
CCOC(=O)N1CCC(NC(=O)Cc2cn(C)c3ccccc23)CC1 | 44.2% (inactive) | –
O=C(c1ccco1)N1CCN(C(=O)C2CC(c3ccc(Cl)c(Cl)c3)=NO2)CC1 (stereo not given) | 99.9% (inactive) | –
Cc1ccc(OCc2nc(C#N)c(N3CCCC3)o2)cc1 | 28.1% (inactive) | –
CCn1nnc(NC(=O)c2c(OC)cccc2OC)n1 | 1% (inactive) | –
O=S(=O)(Nc1ccccn1)c1ccc(Oc2ccccc2)cc1 | -15.4% (inactive) | –
CC1(C)CC(=O)C=C(NC2CC(C)(C)NC(C)(C)C2)C1 | -7.6% (inactive) | –
O=C(NCCN1C(=O)C2C3C=CC(C3)C2C1=O)Nc1ccccn1 (stereo not given) | – | 3.98 µM [single pt active] (active)
CCOC(=O)N1CCC(NC(=O)CCc2cn(C)c3ccccc23)CC1 | 37.8% (inactive) | –
COC(=O)[C@H](C)NC(=O)Nc1ccc(OC(F)(F)F)cc1 | 7.1% (inactive) | –
Cn1c(C(=O)NCCc2ccsc2)cc2c(=O)n(C)c3ccccc3c21 | 56.6% (inactive) | –
Cc1ccc(C(=O)NCC(=O)O)cc1S(=O)(=O)N1CCCCC1 | -2% (inactive) | –
CNC(=O)NCCN1CCCC1=O | -9.1% (inactive) | –
O=C(NCc1ccc2c(c1)OCO2)C1CCCN(S(=O)(=O)c2cccs2)C1 (stereo not given) | – | 3.98 µM [single pt active] (active)
COc1ccc(C(=O)N/N=C2/C(=O)c3c(C)cc(C)cc3CC2(C)C)cc1 | 18.6% [at 5.75 µM] | –
CC1(C)S[C@@H]2[C@@H](NC(=O)[C@@H](N)c3ccccc3)C(=O)N2[C@H]1C(=O)O | – | 0.0501 µM (active)
Cc1noc(C)c1S(=O)(=O)N(CC(=O)Nc1ccc2c(c1)OCCO2)c1ccc(C(C)C)cc1 | -4.4% (inactive) | –
O=C(CCC(=O)OCC(F)(F)C(F)F)NCc1ccccc1 | 7.3% (inactive) | –
CN/C(=C\[N+](=O)[O-])NCCSCc1csc(CN(C)C)n1 | -0.3% [at 12.8 µM] | –
COc1ccc(-c2nc(CS(=O)CC(=O)N3CCc4ccccc4C3)c(C)o2)cc1 (stereo not given) | 91.4% (inactive) | –
O=C(NC1CCCCC1)C1CCCN(S(=O)(=O)c2cccs2)C1 (stereo not given) | 24% (inactive) | –

SMILES | activity change, negative = inhibition | Potency
CCOC(=O)c1cnc2sccn2c1=O | 3.9% (inactive) | –
O=c1nc2s/c(=C\c3ccco3)c(=O)n2nc1Cc1ccccc1 | -21.7% (inactive) | –
COc1ccc(C2CC(c3ccc(Cl)cc3Cl)Nc3nc(N)nn32)cc1OC (stereo not given) | 133% (inactive) | –
CC(=O)Nc1cc2ccc(OC(C)=O)cc2oc1=O | – | 3.98 µM [single pt active] (active)
O=C(CN1C(=O)c2ccccc2S1(=O)=O)N1CCc2ccccc21 | -13.7% (inactive) | –
Cc1c2cn[nH]c(=O)c2c(C)n1Cc1ccc(F)cc1 | 17.3% (inactive) | –
CCn1c(=N)c(S(=O)(=O)c2ccc(F)cc2)cc2c(=O)n3ccccc3nc21 | 35.4% (inactive) | –
O=C(Cc1ccccc1)n1nc(-c2ccccc2)nc1NCc1ccco1 | – | 3.98 µM [single pt active] (active)
CC[N+](C)(CC)CCC[n+]1c(-c2ccccc2)c2cc(N)ccc2c2ccc(N)cc21 | 18.9% [at 12.8 µM] | –
Fc1cccc(/C=N\N=C/c2cccc(F)c2)c1 | 11.7% (inactive) | –
CC(=O)OC(C(=O)NCCc1ccccc1)c1cccnc1 (stereo not given) | -1.8% (inactive) | –
c1ccc(-c2cn3cccnc3n2)cc1 | -2.6% (inactive) | –
CCOC(=O)Cn1c(N)c(C(=O)OC)sc1=S | -0.1% (inactive) | –
CN1CCN(CCCNC(=O)c2cc3c(=O)oc4ccccc4c3s2)CC1 | 13.6% (inactive) | –
COc1cccc(NC(=O)Nc2nnc(N3CCCCC3C)s2)c1 (stereo not given) | – | 2.51 µM [single pt active] (active)
O=C(NCc1cccs1)C1CCN(S(=O)(=O)c2ccc3c(c2)OCCO3)CC1 | -11.3% (inactive) | –
CCc1nnc(NC(=O)CSc2nnc(Cc3ccccc3)n2-c2ccc(OC)cc2)s1 | 49% (inactive) | –
CC(C)(O)[C@H]1[C@H]2OC(=O)[C@@H]1[C@]1(O)C[C@H]3O[C@]34C(=O)O[C@H]2[C@]14C | 3.7% (inactive) | –
CCOC(=O)N1CCN(C(=O)C2CC(c3ccc(F)cc3)=NO2)CC1 (stereo not given) | – | 3.98 µM [single pt active] (active)
Cc1cccc2c1N(CC(=O)OC(C)C)C(=O)C2=O | 1.8% (inactive) | –
Cc1ccc(CNC(=O)CCCNC(=O)c2ccc(Cl)cc2)n1C | 57.8% (inactive) | –
COC(=O)c1c(NC(=O)CSc2nc3c(c(=O)n(C)c(=O)n3C)n2C(C)C)sc(C)c1C | 27.8% (inactive) | –
CC(CNC(=O)c1ccc(Br)o1)NC(=O)c1ccc(Br)o1 (stereo not given) | -4.4% (inactive) | –
COC(=O)c1ccc(C(NC(=O)OCc2ccccc2)/C(C)=C/[C@@H](C)C(=O)NCc2cc(C)on2)cc1 (stereo not given in full) | 79.5% (inactive) | –
Cn1c(C(=O)NCCCN2CCN(c3cccc(Cl)c3)CC2)cc2c(=O)n(C)c3ccccc3c21 | – | 3.98 µM [single pt active] (active)

Reference: PubChem BioAssay AID585 (National Center for Advancing Translational Sciences (NCATS), 2007)
